Screening data from PubChem.
Only some compounds are listed: those with a hit (about 5.5% of all), similar ones and a draw of the others.
BCR signal inh = inhibitors of chronic active B-cell receptor signaling | ABC-DLBCL IkBa-CBG/CBR reporter, luminescence ratio, 4 h | Potency, µM (highest dose often 46.1 µM), for inactives: at the top dose activity change, negative = inhibition, usual class: inhibitors | 340,000 tested, 0.05% active | AID 493014; active = well fitted inhibition curve with a large enough effect in the signal ratio, with a control signal flat, not every such curve was filed as active; inconclusive = small, poorly fitted or top-dose-only effect, or effect the other way, or a change in a side signal; the % refers to the signal ratio;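 also: plate controls were basal doxycycline-induced cells for no effect and cells given 10 µM MG132 for full effect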
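TMD8 human ABC-DLBCL cells with doxycycline-inducible IκBα–green luciferase fusion and unfused red luciferase, in 0.5% FBS medium; compounds up to 46 uM, 4 h at 37C. Green/red luminescence ratio, filter-overlap corrected, fitted to concentration-response curves.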
uPA generation = blocks generation of uPA at the cell surface; cell surface uPA generation assay, qHTS; Potency, µM (doses to about 38.3 µM), inactives show at the highest dose activity change, negative = inhibition, actives largely listed as inhibitors; 330,000 tested, 0.31% active; AID 540303; active = well fitted inhibition curve with a large enough effect; inconclusive = small, poorly fitted or top-dose-only effect; inactive = no such curve, though single readings can be large or run the other way; tested in mouse RAW 264.7 cells; also: % is scaled to controls: 0 for no effect and ±100 for the full control effect; nearly all actives have a fitted effect of over 55% in size
a7 integrin act = integrin-mediated muscular dystrophy alleviation activation; alpha7betagal myoblasts, beta-gal FDG fluorescence, 48 h; Potency, µM (highest dose often 38.3 µM), for inactives: top-dose activation, actives largely listed as activators; 350,000 tested, 0.064% active; AID 624291;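 also: 100% = response of the positive control SU9516; nearly all actives have a fitted effect of over 60% in size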
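Alpha7betagal+/- myoblasts (passage 13) were plated 16-24 hr, then exposed to compounds (1:260 dilution of DMSO stock) for 48 hours at 37C. After MPER lysis, β-galactosidase reporter activity was read as FDG fluorescence (ex 480/em 540) after 30 minutes.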
Gal4-VP16 FLuc = Gal4-VP16 reporter inhibition counter-screen | AID 2546 | 310,000 tested, 3.5% active | Potency, µM (titrated, usually from 53.6 µM), without a hit: top-dose activity, negative = inhibition, usual class: inhibitors | Drosophila S2 Gal4-VP16 UAS-luciferase, luminescence, 20 h;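 also: Gal4-VP16 expression switched on by copper sulfate through the metallothionein promoter; % is scaled to controls: 0 for no effect and ±100 for the full control effect; nearly all actives have a fitted effect of over 50% in size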
Mito fusion act = mitochondrial division inhibition or fusion activation; S. cerevisiae fusion-defective mutant growth rescue, CellTiterGlo 48 h; Potency, µM (doses to about 46.1 µM), for the others: top-dose growth rescue (activation), usual class: activators; 320,000 tested, 0.23% active; also: % of control where 0% means no effect; nearly all actives have a fitted effect of over 45% in size
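S. cerevisiae fusion-defective temperature-sensitive mutants (e.g. fzo1-1, mgm1-5) grown 48 h at 37C in YPEG (ethanol/glycerol non-fermentable) medium with 23 nl compound per well; growth rescue read as CellTiterGlo luminescence.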
RORg inh = ROR gamma (mouse) transcription inhibition | P51450 | Drosophila S2 Gal4-RORgamma UAS-luciferase reporter, 20 h | Potency, µM (doses to about 53.6 µM), without a hit: at the highest dose activity change, negative = inhibition, most hits filed as inhibitors | 310,000 tested, 5.4% active | AID 2551; also: % is scaled to controls: 0 for no effect and ±100 for the full control effect; nearly all actives have a fitted effect of over 60% in size
Target sequence (P51450 whole entry, looked up, the tested form may be a part): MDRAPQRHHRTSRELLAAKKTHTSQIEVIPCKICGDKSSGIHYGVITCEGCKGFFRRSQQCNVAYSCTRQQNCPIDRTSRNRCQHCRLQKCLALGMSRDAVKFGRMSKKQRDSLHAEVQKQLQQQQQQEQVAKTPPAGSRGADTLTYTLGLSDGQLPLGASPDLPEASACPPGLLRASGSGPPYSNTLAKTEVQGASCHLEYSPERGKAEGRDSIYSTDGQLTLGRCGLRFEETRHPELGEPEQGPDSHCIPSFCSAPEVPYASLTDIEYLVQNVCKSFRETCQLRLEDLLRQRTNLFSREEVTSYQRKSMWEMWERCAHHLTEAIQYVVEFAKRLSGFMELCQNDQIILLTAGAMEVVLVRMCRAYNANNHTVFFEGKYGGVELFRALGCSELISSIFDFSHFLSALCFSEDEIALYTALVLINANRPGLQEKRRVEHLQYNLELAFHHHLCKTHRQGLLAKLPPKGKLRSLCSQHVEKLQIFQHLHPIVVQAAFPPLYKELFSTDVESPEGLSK
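Drosophila Schneider cells stably carrying a metallothionein-driven Gal4 DBD–ROR gamma fusion and a UAS-Photinus luciferase reporter were exposed to compound for 1 hr, then induced with copper sulfate (700 uM final) for 20 hr at ambient temperature before luminescence reading.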
Active calls of the source: *; u = inconclusive; x = not tested or not shown; [ ] = another dose, or the depositor's remark. Unless noted, calls follow the shape of the dose curve; as a rule, active = well fitted curve in the direction sought with a large enough effect; inconclusive = small, poorly fitted or top-dose-only effect, or another doubt; inactive = no such curve, though single readings can be large; an effect the other way counts as inactive or inconclusive. Potency is read from the fitted curve at half-maximal effect.

SMILES	BCR signal inh	uPA generation	a7 integrin act	Gal4-VP16 FLuc	Mito fusion act	RORg inh
CCCCCN=c1ccn(Cc2ccccc2)c2ccccc12	x	x	x	-5%	x	16µM*
CCOC(=O)N1CCC(c2cc(=O)n3[nH]c(C)c(-c4ccc(F)cc4)c3n2)CC1	0%	u	-13%	13µM*	-5%	10µM*
Cc1ccc(C(=O)COC(=O)c2ccc(O)cc2)cc1	u	1%	9%	11µM*	-1%	u
Cc1ccc(CNC(=O)Cc2c(C(=O)O)c(C)cn2C)cc1	13%	x	x	x	x	x
Nc1ccc2c(c1)C(=O)c1ccccc1C2=O	17%	2%	-9%	-21%	5%	u
S=C(Nc1ccc(Cl)cc1)N1CCOCC1	x	-7%	10%	x	x	x
O=C(O)/C=C/C(=O)c1c(-c2ccccc2)[nH]c2ccccc12	u	-9%	13%	u	-1%	14µM*
COc1ccc(/C=C2\SC(=S)N(CCCC(=O)Nc3ccccn3)C2=O)cc1OC	u	-3%	-28%	5µM*	0%	4.5µM*
COc1ccc(/C=N/n2c(-c3ccccc3)n[nH]c2=S)cc1	-4%	-8%	u	4.5µM*	-4%	5.6µM*
O=[N+]([O-])c1cc(Cl)cc(/C=N\Nc2ccccn2)c1O	4%	-6%	-8%	1.1µM*	2%	0.56µM*
CCC(NC(=O)CCc1nnc(-c2cc(C)on2)o1)C12CC3CC(CC(C3)C1)C2 (stereo not given)	0%	1%	23%	x	1%	x
N#C/C(=C(/O)COC(=O)c1cccnc1Cl)c1nc2ccccc2[nH]1	-2%	0%	u	u	3%	7.9µM*
O=C(Nc1ccc(Oc2cccc(C(F)(F)F)c2)nc1)c1ccco1	2%	-7%	-17%	0%	8%	u
Cc1ccc2oc(C(=O)N3CCC(O)(c4cccc(C(F)(F)F)c4)CC3)c(C)c2c1	-6%	4%	-20%	-7%	-7%	u
O=C(NNC(=O)C1CCN(S(=O)(=O)c2ccc(Cl)cc2)CC1)c1ccccc1O	5%	-30%	-17%	x	3%	x
CC(C)C(c1nnnn1C(C)(C)C)N1CCC(Cc2ccccc2)CC1 (stereo not given)	-3%	0%	-36%	22µM*	u	u
CN1CCN(c2nc(-c3cccc(C#N)c3)nc3ccccc23)CC1	x	x	x	-12%	x	-20%
CCCCN1CCCC[C@H]1C(=O)Nc1c(C)cccc1C	x	x	x	-1%	x	0%
CCC1=NN(C(=O)c2cccnc2)C(O)(C(F)(F)F)C1 (stereo not given)	-1%	4%	19%	u	-6%	11µM*
O=C(O)c1ccc(/C=N/n2c(C3CCCCC3)n[nH]c2=S)cc1	-3%	0%	9%	0%	-23%	-21%
O=C(N/N=C/c1ccccc1O)C(=O)Nc1ccccn1	u	u	u	10µM*	9%	1.4µM*
COc1ccc(C(=O)CCC(=O)Nc2ccc(C)c(Cl)c2)cc1	8%	x	x	x	x	x
CS(=O)(=O)N1CCc2cc(C(=O)N3CCN(c4ccc(F)cc4)CC3)ccc21	-1%	7%	-6%	-11%	9%	7%
COc1cc(/C=N/NC(=O)c2cccc(S(=O)(=O)N3CCOCC3)c2)cc(OC)c1O	-1%	-1%	-10%	5%	2%	-3%
S=C1NC2(CCCCC2)Nc2ccccc21	-1%	10%	1%	u	-11%	7.1µM*
SMILES	BCR signal inh	uPA generation	a7 integrin act	Gal4-VP16 FLuc	Mito fusion act	RORg inh
COCCn1c(=O)c(-c2ccc(Cl)cc2)nc2cnc(Oc3ccc(OC)cc3)nc21	x	x	x	9%	x	22%
COc1ccc(S(=O)(=O)N2CCCCC2)cc1NC(=O)Cc1ccc(Br)cc1	x	14%	19%	x	x	x
Cc1cccc(C)c1NC(=S)N=Nc1c(O)n(C)c2ccc(S(=O)(=O)N3CCOCC3)cc12	2%	0%	-33%	4.5µM*	-4%	1.3µM*
Cn1c(=O)c(CCc2ccccc2)nc2cncnc21	x	x	x	-10%	x	-13%
COc1cc(NC(=S)Nc2cccnc2)cc(OC)c1	3%	3%	-23%	u	3%	10µM*
S=C([S-])NCCNC(=S)[S-].[Zn+2]	x	x	x	7%	x	-15%
c1ccc(N2CCN(c3nc(-c4ccccn4)nc4ccccc34)CC2)cc1	-6%	3%	-42%	1.6µM*	-4%	0.28µM*
Cc1nc(-c2ccc(NC(=O)c3ccc(Br)o3)cc2)cs1	u	-8%	-23%	-15%	-4%	0%
CCCn1nnc(NC(=S)NC(=O)Cc2ccccc2)n1	u	4%	21%	1%	7%	0.25µM*
Cc1ccccc1Cn1c(C(C)O)nc2ccccc21 (stereo not given)	-3%	3%	20%	-2%	1%	-11%
CC(/C=C/c1ccccc1)=N/NC(=O)c1cc([N+](=O)[O-])cc([N+](=O)[O-])c1	0%	-10%	10%	0.18µM*	3%	0.18µM*
CC(/C=C/c1ccccc1F)=N\NC(=O)c1cccc(F)c1	u	-15%	-22%	5µM*	-1%	0.89µM*
CC(=O)CC(=O)Nc1ccc(C(N)=O)cc1	24%	3%	4%	-2%	1%	11µM*
CC(C)CC(=O)N1CCN(Cc2ccc(Cl)cc2)CC1	0%	-1%	1%	-6%	2%	-7%
COc1cc(OC)nc(NC(C)=O)n1	-6%	x	17%	-11%	-1%	-18%
COc1cc(/C=N/Nc2nncn2N)ccc1OCc1c(C)no[n+]1[O-]	u	11µM*	-17%	u	-2%	u
CNC(=S)N/N=C(\C)c1ccc(Cl)s1	16µM*	-5%	23%	1.1µM*	-6%	0.4µM*
Cc1ccc(NS(=O)(=O)c2ccc3c(c2)n(C)c(=O)n3C)c(C)c1	u	0%	-22%	4%	-8%	12%
O=C(Nc1nc2ccccc2[nH]1)c1ccc([N+](=O)[O-])cc1	u	-9%	u	u	-5%	3.2µM*
COc1ccccc1/C=N/NC(=O)c1c(-c2ccccc2)noc1C	-8%	4%	-31%	3%	8%	0%
Cc1cc(O)c(-c2cc(O)c(C)cc2O)cc1O	u	15%	-62%	u	-10%	7.1µM*
